# PubChem BioAssay (Tox21)
# Records with an inconclusive call do not appear. Entries that show only a call come without a potency. Values without a mark were called inactive. Activity calls are given as the source filed them. Unless noted, calls follow the shape of the dose curve; as a rule, active = well fitted cell-killing curve with a large enough effect in the repeat runs; inconclusive = weak or mixed curves, or effect the other way; inactive = flat fitted curve, though single readings scatter.
# Molecular target: Estrogen receptor beta (Homo sapiens) (UniProt Q92731)
# Sequence (Q92731 whole entry, looked up): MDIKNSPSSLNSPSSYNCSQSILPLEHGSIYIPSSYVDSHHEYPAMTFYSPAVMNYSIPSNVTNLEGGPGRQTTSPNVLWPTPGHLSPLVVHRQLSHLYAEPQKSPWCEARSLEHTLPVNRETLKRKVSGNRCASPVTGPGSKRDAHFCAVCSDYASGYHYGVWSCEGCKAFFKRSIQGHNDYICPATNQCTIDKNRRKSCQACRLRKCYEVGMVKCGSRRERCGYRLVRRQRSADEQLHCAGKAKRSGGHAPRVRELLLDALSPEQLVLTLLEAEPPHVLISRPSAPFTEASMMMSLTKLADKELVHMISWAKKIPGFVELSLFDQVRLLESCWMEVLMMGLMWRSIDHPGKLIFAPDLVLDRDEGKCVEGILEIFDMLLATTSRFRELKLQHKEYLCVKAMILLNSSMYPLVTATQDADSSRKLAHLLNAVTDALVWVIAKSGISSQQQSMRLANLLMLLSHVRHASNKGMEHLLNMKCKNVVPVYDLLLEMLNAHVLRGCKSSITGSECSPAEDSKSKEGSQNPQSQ
# Assay: qHTS assay to identify small molecule antagonists of the estrogen receptor beta (ER-beta) signaling pathway (AID 1259378; active = well fitted inhibition curve with a large enough effect in the signal ratio in the repeat runs, not every such curve was filed as active; the % refers to the signal ratio)
# Conditions: ER-beta-UAS-bla HEK293T, beta-lactamase FRET ratio, 16 h; series mostly up to 92.4 µM
# Outline: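 ER-beta-UAS-bla HEK293T (GripTite) cells in 2% charcoal-stripped FBS medium were preincubated 6 hr at 37C, dosed with compound, then stimulated with 1 nM E2 (final) for 16 hr; beta-lactamase reporter read by B/G FRET fluorescence after 2 hr substrate loading.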
# Potency is read from the fitted curve at half-maximal effect.
row,Compound,Potency
1,O=C1NC(=O)c2cccc3cccc1c23,inactive
2,O=[N+]([O-])C1(Br)COCOC1,inactive
3,Nc1c(Cl)cc(Cl)cc1[N+](=O)[O-],inactive
4,C=C(C)c1ccccc1,inactive
5,CCCCCc1ccco1,25.1 µM (active)
6,CSCC[C@H](NC(=O)[C@H](Cc1c[nH]c2ccccc12)NC(=O)CCNC(=O)OC(C)(C)C)C(=O)N[C@@H](CC(=O)O)C(=O)N[C@@H](Cc1ccccc1)C(N)=O,inactive
7,O=C(Nc1ccc(C(=O)O)c(O)c1)c1ccccc1,inactive
8,COC(OC)OC,inactive
9,CC(C)COC(=O)COc1cc(Cl)c(Cl)cc1Cl,inactive
10,C1CCCCC1,inactive
11,COC(=O)CC(C(C)=O)C(=O)OC (stereo not drawn),inactive
12,NC(=O)c1ccccc1[N+](=O)[O-],inactive
13,CC[C@H]1OC(=O)[C@H](C)[C@@H](O[C@H]2C[C@@](C)(OC)[C@@H](O)[C@H](C)O2)[C@H](C)[C@@H](O[C@@H]2O[C@H](C)C[C@H](N(C)C)[C@H]2O)[C@](C)(O)C[C@@H](C)CN(C)[C@H](C)[C@@H](O)[C@]1(C)O,inactive
14,SCCc1cnccn1,inactive
15,Cc1ccc(N(CC2=NCCN2)c2cccc(O)c2)cc1,inactive
16,O=C(O)CO,inactive

# Tested on: not listed separately
# Assay: qHTS assay to identify small molecule agonists of the androgen receptor (AR) signaling pathway in the presence of an antagonist - cell viability counter screen (AID 1259379); also: nearly all actives have a fitted effect of over 25% in size;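 as to activity change, negative = cytotoxicity: MDA-kb2 human breast cancer cells carrying an MMTV luciferase reporter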
# Conditions: MDA-kb2 viability, CellTiter-Fluor, 16 h; series mostly up to 92.4 µM
# Outline: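 Cells: MDA-kb2 (MMTV-luc, AR and GR elements), 3,000/well, 5 hr settle. Added: nilutamide 3.0uM final, then compounds (15 conc.). Incubation: 16 hr, 37C, no CO2. Read-out: CellTiter-Fluor, 1 hr, fluorescence.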
row,Compound,Potency
1,O=C1NC(=O)c2cccc3cccc1c23,inactive
2,Cc1ccc(NC(=O)N(C)C)cc1NC(=O)N(C)C,inactive
3,O=C(O)c1cccc(Oc2ccccc2)c1,inactive
4,Nc1c(Cl)cc(Cl)cc1[N+](=O)[O-],inactive
5,C=C(C)c1ccccc1,inactive
6,N[C@@H](Cc1cc(I)c(O)c(I)c1)C(=O)O,inactive
7,CCCCCc1ccco1,inactive
8,CSCC[C@H](NC(=O)[C@H](Cc1c[nH]c2ccccc12)NC(=O)CCNC(=O)OC(C)(C)C)C(=O)N[C@@H](CC(=O)O)C(=O)N[C@@H](Cc1ccccc1)C(N)=O,inactive
9,CCCCCCOC(=O)CCCCC,inactive
10,O=C(Nc1ccc(C(=O)O)c(O)c1)c1ccccc1,inactive
11,O=c1[nH][nH]c(=O)c2cc([N+](=O)[O-])ccc12,inactive
12,O=C(Oc1ccccc1)c1ccc2ccccc2c1O,inactive
13,COC(=O)CC(C(C)=O)C(=O)OC (stereo not drawn),inactive
14,NC(=O)c1ccccc1[N+](=O)[O-],inactive
15,Cc1ccc(N(CCO)CCO)cc1,inactive
16,CC[C@H]1OC(=O)[C@H](C)[C@@H](O[C@H]2C[C@@](C)(OC)[C@@H](O)[C@H](C)O2)[C@H](C)[C@@H](O[C@@H]2O[C@H](C)C[C@H](N(C)C)[C@H]2O)[C@](C)(O)C[C@@H](C)CN(C)[C@H](C)[C@@H](O)[C@]1(C)O,inactive

row,Compound,Potency
1,SCCc1cnccn1,inactive
2,Cc1ccc(N(CC2=NCCN2)c2cccc(O)c2)cc1,inactive
3,O=S(=O)(O)CO,inactive
4,O=C(c1ccccc1)c1ccc(O)cc1,inactive
5,CC(CCc1ccc(O)cc1)NCCc1ccc(O)c(O)c1 (stereo not drawn),inactive
6,Oc1ccc2c(c1)Cc1ccccc1-2,inactive
7,O=C(O)CO,inactive
8,CCCCCCCCCCCCCOS(=O)(=O)O,inactive
9,COc1cc(NCc2ccc3nc(N)nc(N)c3c2C)cc(OC)c1OC,inactive
10,ClC1=C(Cl)C1(Cl)Cl,inactive
11,Cc1ccc(Nc2c(F)cccc2Cl)c(CC(=O)O)c1,inactive
12,CCSC(=O)N(CC)CC,inactive
13,CC(C)C(=O)OCCOc1ccccc1,inactive
14,CCN(Cc1cccc(S(=O)(=O)O)c1)c1ccc(C(=C2C=CC(=[N+](CC)Cc3cccc(S(=O)(=O)O)c3)C=C2)c2ccccc2S(=O)(=O)[O-])cc1,17.3 µM (active)
15,CCCCCCCCCCCSCC(=O)O,inactive

# Tested on: not listed separately
# Assay: qHTS assay to identify small molecule agonists of the estrogen receptor beta (ER-beta) signaling pathway - cell viability counter screen (AID 1259380); also: nearly all actives have a fitted effect of over 30% in size
# Conditions: ER-beta-bla HEK293T viability, CellTiter-Glo luminescence, 16 h; series mostly up to 92.4 µM
# Outline: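 HEK293T ER-beta-UAS-bla; 2% CS-FBS; 6 hr pre-plate, 16 hr cpd at 37C/5% CO2; LiveBLAzer read first, then CellTiter-Glo 30 min RT, luminescence.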
Compound,Potency,"activity change, negative = cytotoxicity"
Cc1ccc(NC(=O)N(C)C)cc1NC(=O)N(C)C,inactive,
O=C(O)c1cccc(Oc2ccccc2)c1,inactive,
Nc1c(Cl)cc(Cl)cc1[N+](=O)[O-],inactive,
C=C(C)c1ccccc1,inactive,
N[C@@H](Cc1cc(I)c(O)c(I)c1)C(=O)O,inactive,
CSCC[C@H](NC(=O)[C@H](Cc1c[nH]c2ccccc12)NC(=O)CCNC(=O)OC(C)(C)C)C(=O)N[C@@H](CC(=O)O)C(=O)N[C@@H](Cc1ccccc1)C(N)=O,inactive,
CCCCCCOC(=O)CCCCC,inactive,
O=C(Nc1ccc(C(=O)O)c(O)c1)c1ccccc1,inactive,
COC(OC)OC,inactive,
CC(C)COC(=O)COc1cc(Cl)c(Cl)cc1Cl,inactive,
BrC(Br)C(Br)Br,inactive,
O=c1[nH][nH]c(=O)c2cc([N+](=O)[O-])ccc12,inactive,
C1CCCCC1,inactive,
O=C(Oc1ccccc1)c1ccc2ccccc2c1O,inactive,
NC(=O)c1ccccc1[N+](=O)[O-],inactive,
Cc1ccc(N(CCO)CCO)cc1,inactive,

Compound,Potency,"activity change, negative = cytotoxicity"
CC[C@H]1OC(=O)[C@H](C)[C@@H](O[C@H]2C[C@@](C)(OC)[C@@H](O)[C@H](C)O2)[C@H](C)[C@@H](O[C@@H]2O[C@H](C)C[C@H](N(C)C)[C@H]2O)[C@](C)(O)C[C@@H](C)CN(C)[C@H](C)[C@@H](O)[C@]1(C)O,inactive,
Cc1ccc(N(CC2=NCCN2)c2cccc(O)c2)cc1,inactive,
O=S(=O)(O)CO,inactive,
O=C(c1ccccc1)c1ccc(O)cc1,inactive,
CC(CCc1ccc(O)cc1)NCCc1ccc(O)c(O)c1 (stereo not drawn),inactive,
O=C(O)CO,inactive,
CCCCCCCCCCCCCOS(=O)(=O)O,54.5 µM (active),
CCC(Cl)CC(Cl)C(Cl)C(Cl)C(Cl)C(C)Cl (stereo not drawn),,-10.7% [at 19 µM]
COc1cc(NCc2ccc3nc(N)nc(N)c3c2C)cc(OC)c1OC,0.237 µM (active),
CC(C)COC(=O)c1ccc(O)cc1,inactive,
ClC1=C(Cl)C1(Cl)Cl,inactive,
Cc1ccc(Nc2c(F)cccc2Cl)c(CC(=O)O)c1,26.6 µM (active),
CCSC(=O)N(CC)CC,inactive,
CC(C)C(=O)OCCOc1ccccc1,inactive,
CCCCCCCCCCCSCC(=O)O,27.3 µM (active),
